From PubChem
Shown are actives, neighbours in structure and some others; about 19% of the full set was active somewhere.
TDP1 cell noCPT = qHTS for Inhibitors of human tyrosyl-DNA phosphodiesterase 1 (TDP1): qHTS in cells in absence of CPT. Potency, µM (titrated, usually from 46.2 µM), for inactives: at the top dose activity change, negative = growth inhibition, usual class: inhibitors. DT40 Tdp1-/- hTDP1 cells, no CPT, ATP luminescence, 48 h. 420,000 compounds, 15% hits; also: nearly all actives have a fitted effect of over 55% in size
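Seeded 400 DT40-hTDP1 cells/well (vehicle DMSO, no 20 nM CPT); pinned compounds; ≥48 hr at 37 °C; CellTiter-Glo luminescence as viability measure.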
KB-3-1 tox = qHTS assay for MDR1-selective chemotherapeutics: Primary screen using the parental adenocarcinoma cell KB-3-1 | KB-3-1 viability, CellTiter-Glo ATP luminescence, 72 h | Potency, µM (titrated, usually from 46.1 µM), hits mostly cytotoxic | 400,000 compounds, 1.4% hits; also: nearly all actives have a fitted effect of over 60% in size
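Screening of KB-3-1 cells (DMEM, 10% FBS, phenol-red free) ran from lowest to highest compound concentration; after 72 h at 37 °C viability was read luminescently and curves fitted.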
HT1080NT lethal = qHTS for induction of synthetic lethality in tumor cells producing 2HG: qHTS for the HT-1080-NT fibrosarcoma cell line. HT-1080-NT fibrosarcoma viability, CellTiter-Glo ATP luminescence, 48 h. Potency, µM (highest dose often 46.1 µM), for inactives: at the top dose activity, negative = less viability, hits mostly cytotoxic. 360,000 compounds, 1.6% hits. AID 686970, 2013;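 also: NT is the 2HG producing partner of a matched IDH1 knockdown line; 0% = DMSO-treated cells and -100% = media-only wells without cells; nearly all actives have a fitted effect of over 55% in size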
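Viability by CellTiter-Glo luminescence after 48 h compound exposure at 37C of HT-1080-NT cells (750/well, RPMI, 5% FBS). % activity scaled between DMSO wells and medium-only wells, then curve-fitted and categorized by curve class.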
KB-V1 MDR tox = qHTS assay for MDR1-selective chemotherapeutics: Primary screen using the drug-selected MDR subline cells KB-V1 | 400,000 compounds, 3.4% hits | KB-V1 MDR cells viability, CellTiter-Glo, 72 h | Potency, µM (highest dose often 46.1 µM), hits mostly cytotoxic; also: nearly all actives have a fitted effect of over 60% in size
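KB-V1 cells (P-gp-expressing MDR subline of KB-3-1) in phenol-red-free DMEM with 10% FBS were exposed to library compounds over a concentration series for 72 h at 37 degrees C. Viability read by CellTiter-Glo luminescence; concentration-effect curves fitted after normalization.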
HT1080 IDH1KD tx = qHTS for induction of synthetic lethality in tumor cells producing 2HG: qHTS for the HT-1080-IDH1KD cell line; 360,000 compounds, 2% hits; Potency, µM (titrated, usually from 46.1 µM), without a hit: top-dose activity, negative = toxicity, actives largely listed as cytotoxic; HT-1080 IDH1 knockdown viability, ATP luminescence, 48 h;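 also: 0% = DMSO wells and -100% = cell-free medium wells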
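HT-1080-IDH1KD cells (IDH1 knocked down), 750/well in RPMI with 5% FBS, treated with compound 48 h at 37 degrees C. Viability by CellTiter-Glo luminescence, normalised to DMSO and no-cell wells; concentration-response curves classed.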
DT40 TDP1 CPT = qHTS for Inhibitors of human tyrosyl-DNA phosphodiesterase 1 (TDP1): qHTS in cells in presence of CPT; 420,000 compounds, 12% hits; chicken DT40 Tdp1-/-;hTDP1 cells + 20 nM CPT, ATP luminescence, 48 h; Potency, µM (highest dose often 46.2 µM), for inactives: top-dose activity change, negative = growth inhibition, hits mostly inhibitors; AID 686979, 2013; also: nearly all actives have a fitted effect of over 55% in size
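Chicken DT40 Tdp1-/- cells complemented with human TDP1, 400 cells/well, exposed to compounds plus 20 nM camptothecin for at least 48 h at 37 C; viability read as ATP content by CellTiter-Glo luminescence.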
* marks the source's active call; other numbers are inactive results; i = inactive; ? = inconclusive; / = not tested or not shown; [ ] = remark or other dose. Calls follow the shape of the dose curve; as a rule, active = well fitted curve in the direction sought with a large enough effect; inconclusive = small, poorly fitted or top-dose-only effect, or another doubt; inactive = no such curve, though single readings can be large; an effect the other way counts as inactive or inconclusive. Unless noted, % is scaled to controls: 0 for no effect and ±100 for the full control effect; potency is read from the fitted curve at half-maximal effect.

SMILES	TDP1 cell noCPT	KB-3-1 tox	HT1080NT lethal	KB-V1 MDR tox	HT1080 IDH1KD tx	DT40 TDP1 CPT
O=C1C(c2ccc(C(F)(F)F)cc2)=C(Nc2ccc(Cl)cc2)c2ccccc21	12µM*	i	/	i	/	16µM*
Cn1c(/C(C#N)=C/c2ccc(O)cc2)nc2ccccc21	-16%	i	5%	i	3%	?
COc1cc(/C=C2\SC(=S)N(NC(=O)c3ccccc3O)C2=O)ccc1O	26µM*	i	?	i	-12%	?
COc1ccc(CC(NC(C)=O)C(=O)NC2CCN(C(=O)Nc3ccccc3C)CC2)cc1OC (stereo not drawn)	22%	i	10%	i	9%	-9%
Cc1cccc(-c2csc(NC(=O)c3cnccn3)c2C(=O)OC(C)C)c1	-24%	i	2%	i	2%	?
Cc1ccc2nc(CN3CCN(C(=O)Nc4ccc(F)cc4)CC3)oc2c1	?	i	/	?	/	?
CCCCOc1ccc(/C=C/C(=O)Nc2ccc([N+](=O)[O-])cc2C)cc1	?	i	-7%	i	-1%	?
COc1cc(O)c(C(CCN2CCCC(C)C2)c2ccc3c(c2)OCO3)c(OC)c1 (stereo not drawn)	16µM*	i	-13%	i	-27%	16µM*
CC(=O)Nc1cc(-c2ccc(N(C)C)cc2)cn2c(-c3ccc(F)cc3)cnc12	?	i	?	i	?	?
Cc1ccc(-n2c(=O)c3c4c(sc3n(CC(=O)Nc3ccccc3C)c2=O)CCCCC4)cc1C	-3%	i	/	i	/	10%
COc1ccc(-c2nc(CSCC(=O)NCc3ccc4c(c3)OCO4)c(C)o2)cc1OC	?	i	5%	i	3%	?
O=C(O)c1c2c(nc3ccccc13)-c1ccccc1CC2	-9%	i	-12%	i	-6%	-4%
CN(CCNC(=O)c1ccc(CS(=O)(=O)c2c(Cl)cccc2Cl)o1)CCc1ccccc1	-26%	i	-13%	i	-1%	?
CCn1cc(S(=O)(=O)c2cc(C)cc(C)c2)c(=O)c2cc(F)c(N3CCCCC3)cc21	21µM*	/	/	/	/	?
O=C(CN1C(=O)COc2ccc(S(=O)(=O)N3CCOCC3)cc21)NCc1ccc(Cl)cc1	-9%	/	/	/	/	-26%
CCCn1c(-c2ccc(OC)cc2)nc2ccccc21	3.7µM*	?	-17%	18µM*	?	2.6µM*
COc1ccccc1/C=C/C=N/n1c(C2CCCCC2)n[nH]c1=S	16µM*	i	-10%	?	-27%	?
CN1CCN(c2ccc(NC(=O)c3sc4ccccc4c3Cl)cc2)CC1	13µM*	i	-5%	i	-3%	12µM*
CC(C)(C)C(=O)Nc1cc(-c2cccc(Br)c2)nn1-c1ccccc1	21µM*	i	/	i	/	?
COc1ccccc1CNC(=O)COC(=O)c1cccc(S(=O)(=O)N2CCCC2)c1	-18%	i	1%	i	4%	-2%
